Legend:
Experiment in all cases: DAPPL (digital affinity profiling via proximity ligation, sequencing); 10 mM Tris-HCl pH 7.5, 50 mM NaCl, 1 mM DTT, 4% glycerol, room temperature, 30 min; GST-TFs on glutathione beads, 16-mer random dsDNA library, 0.1% formaldehyde crosslink after washing; high values mean tight binding
FEV = target: T1, FEV (Homo sapiens, UniProt Q99581 1-238); details: protein: recombinant; tags: N-terminal GST; dsDNA, one strand shown
T1 sequence: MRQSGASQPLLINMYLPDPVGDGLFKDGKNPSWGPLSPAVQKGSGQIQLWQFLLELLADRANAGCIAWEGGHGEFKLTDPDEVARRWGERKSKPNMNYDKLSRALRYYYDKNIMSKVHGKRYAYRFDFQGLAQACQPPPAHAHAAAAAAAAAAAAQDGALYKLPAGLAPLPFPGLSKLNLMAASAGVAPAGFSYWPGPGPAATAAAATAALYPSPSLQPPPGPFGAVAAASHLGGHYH
How it was run: (§1)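 Human transcription factors fused to GST were expressed in yeast, captured on glutathione beads, given DNA barcodes and pooled with a GST-only negative control. Pools were incubated with 200 nmole of a 16-mer random double-stranded DNA library in Tris/NaCl/DTT/glycerol buffer at room temperature for 30 min. They were then washed, crosslinked with 0.1% formaldehyde, proximity-ligated (BsaI/T4 ligase, 1 h, 37 °C), PCR-amplified and sequenced on an Illumina NextSeq500. Binding signal is each 6-mer's read frequency for a factor divided by its frequency for the GST control.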

ETV5 = ETV5 (Homo sapiens, UniProt P41161 1-510); details: protein: recombinant; tags: N-terminal GST; dsDNA, one strand shown
Chain of ETV5 (P41161 whole entry): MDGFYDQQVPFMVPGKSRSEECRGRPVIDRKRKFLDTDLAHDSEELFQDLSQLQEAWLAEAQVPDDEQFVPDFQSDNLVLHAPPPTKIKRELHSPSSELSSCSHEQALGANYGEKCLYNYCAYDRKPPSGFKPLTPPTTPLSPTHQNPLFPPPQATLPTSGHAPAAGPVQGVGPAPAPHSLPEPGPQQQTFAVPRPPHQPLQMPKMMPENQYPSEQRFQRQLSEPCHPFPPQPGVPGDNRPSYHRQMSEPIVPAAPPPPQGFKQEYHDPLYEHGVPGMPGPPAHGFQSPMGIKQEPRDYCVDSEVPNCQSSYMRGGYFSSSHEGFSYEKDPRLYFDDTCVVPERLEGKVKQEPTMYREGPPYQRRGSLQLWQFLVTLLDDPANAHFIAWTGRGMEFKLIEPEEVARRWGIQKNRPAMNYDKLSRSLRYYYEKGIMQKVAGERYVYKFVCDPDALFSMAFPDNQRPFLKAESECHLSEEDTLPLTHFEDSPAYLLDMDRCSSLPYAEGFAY
How it was run: as §1

HSF1 = HSF1 (Homo sapiens, UniProt Q00613 1-529); details: protein: recombinant; tags: N-terminal GST; chain copies: 3; dsDNA, one strand shown
Chain of HSF1 (Q00613 whole entry): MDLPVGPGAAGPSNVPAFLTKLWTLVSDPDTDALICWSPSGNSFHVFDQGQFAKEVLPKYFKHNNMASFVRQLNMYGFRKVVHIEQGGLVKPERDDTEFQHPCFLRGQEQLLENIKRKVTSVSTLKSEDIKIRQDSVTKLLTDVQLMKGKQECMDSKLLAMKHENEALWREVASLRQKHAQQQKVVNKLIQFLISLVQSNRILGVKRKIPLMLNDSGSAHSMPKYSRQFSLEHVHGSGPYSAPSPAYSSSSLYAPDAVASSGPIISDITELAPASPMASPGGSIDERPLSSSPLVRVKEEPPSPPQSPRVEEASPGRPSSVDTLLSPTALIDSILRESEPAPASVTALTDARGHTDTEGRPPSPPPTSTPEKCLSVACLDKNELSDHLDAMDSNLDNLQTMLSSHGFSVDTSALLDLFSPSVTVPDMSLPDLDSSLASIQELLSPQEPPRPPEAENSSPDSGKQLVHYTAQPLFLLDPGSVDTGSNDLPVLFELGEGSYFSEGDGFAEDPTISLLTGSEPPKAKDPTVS
How it was run: as §1

SPIC = target: T2, SPIC (Homo sapiens, UniProt Q8N5J4 1-248); details: protein: recombinant; tags: N-terminal GST; dsDNA, one strand shown
T2 sequence: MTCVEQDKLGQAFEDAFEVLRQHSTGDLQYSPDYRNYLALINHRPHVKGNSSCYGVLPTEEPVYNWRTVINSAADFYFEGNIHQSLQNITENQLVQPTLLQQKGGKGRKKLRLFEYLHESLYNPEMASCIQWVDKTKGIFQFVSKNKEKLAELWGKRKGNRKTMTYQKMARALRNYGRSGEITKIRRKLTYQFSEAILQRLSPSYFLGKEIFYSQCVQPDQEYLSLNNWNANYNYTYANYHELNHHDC
How it was run: as §1

ELF4 = ELF4 (Homo sapiens, UniProt Q99607 1-663); details: protein: recombinant; tags: N-terminal GST; dsDNA, one strand shown
Chain of ELF4 (Q99607 whole entry): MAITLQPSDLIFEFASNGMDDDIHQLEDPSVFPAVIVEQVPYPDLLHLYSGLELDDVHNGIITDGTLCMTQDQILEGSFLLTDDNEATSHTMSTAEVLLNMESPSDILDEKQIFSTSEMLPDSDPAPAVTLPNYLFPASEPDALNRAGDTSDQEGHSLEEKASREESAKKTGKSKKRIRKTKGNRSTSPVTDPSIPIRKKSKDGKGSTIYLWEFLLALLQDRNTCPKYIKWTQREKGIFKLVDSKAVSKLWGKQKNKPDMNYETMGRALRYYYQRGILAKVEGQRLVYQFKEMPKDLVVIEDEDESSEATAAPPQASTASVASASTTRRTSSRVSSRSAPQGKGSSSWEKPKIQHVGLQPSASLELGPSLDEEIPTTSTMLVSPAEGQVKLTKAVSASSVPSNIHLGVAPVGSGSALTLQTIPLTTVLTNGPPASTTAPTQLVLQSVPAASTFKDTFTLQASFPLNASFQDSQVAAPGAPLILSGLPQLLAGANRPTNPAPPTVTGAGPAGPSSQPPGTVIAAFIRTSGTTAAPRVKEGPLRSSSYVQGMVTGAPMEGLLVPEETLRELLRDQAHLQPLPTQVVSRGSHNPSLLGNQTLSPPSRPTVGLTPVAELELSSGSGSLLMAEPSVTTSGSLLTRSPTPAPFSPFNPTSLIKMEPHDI
How it was run: as §1

ELK4 = target: T3, ELK4 (Homo sapiens, UniProt P28324-2 1-405); details: protein: recombinant; tags: N-terminal GST; dsDNA, one strand shown
T3 sequence: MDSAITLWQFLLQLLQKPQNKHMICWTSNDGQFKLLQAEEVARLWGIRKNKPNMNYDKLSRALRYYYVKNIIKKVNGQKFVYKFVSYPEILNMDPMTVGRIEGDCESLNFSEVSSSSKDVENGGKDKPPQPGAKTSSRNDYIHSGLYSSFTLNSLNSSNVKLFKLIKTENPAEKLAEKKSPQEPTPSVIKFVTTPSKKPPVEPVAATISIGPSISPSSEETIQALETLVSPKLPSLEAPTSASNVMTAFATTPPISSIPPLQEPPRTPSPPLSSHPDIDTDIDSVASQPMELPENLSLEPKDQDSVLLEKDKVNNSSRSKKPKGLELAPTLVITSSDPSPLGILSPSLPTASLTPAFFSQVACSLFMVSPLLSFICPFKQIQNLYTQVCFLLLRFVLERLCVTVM
How it was run: as §1

ETV2 = target: T4, ETV2 (Homo sapiens, UniProt O00321 1-342); details: protein: recombinant; tags: N-terminal GST; dsDNA, one strand shown
T4 sequence: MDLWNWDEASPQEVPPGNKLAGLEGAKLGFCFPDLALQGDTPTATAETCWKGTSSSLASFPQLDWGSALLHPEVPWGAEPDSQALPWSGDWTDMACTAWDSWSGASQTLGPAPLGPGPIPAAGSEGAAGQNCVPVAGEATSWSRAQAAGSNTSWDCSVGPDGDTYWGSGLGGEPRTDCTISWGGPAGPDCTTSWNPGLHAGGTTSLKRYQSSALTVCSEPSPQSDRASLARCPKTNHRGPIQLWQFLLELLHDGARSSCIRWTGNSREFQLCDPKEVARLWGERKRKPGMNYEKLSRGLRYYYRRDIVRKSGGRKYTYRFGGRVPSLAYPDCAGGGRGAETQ
How it was run: as §1

ELF3 = target: T5, ELF3 (Homo sapiens, UniProt P78545 1-371); details: protein: recombinant; tags: N-terminal GST; dsDNA, one strand shown
T5 sequence: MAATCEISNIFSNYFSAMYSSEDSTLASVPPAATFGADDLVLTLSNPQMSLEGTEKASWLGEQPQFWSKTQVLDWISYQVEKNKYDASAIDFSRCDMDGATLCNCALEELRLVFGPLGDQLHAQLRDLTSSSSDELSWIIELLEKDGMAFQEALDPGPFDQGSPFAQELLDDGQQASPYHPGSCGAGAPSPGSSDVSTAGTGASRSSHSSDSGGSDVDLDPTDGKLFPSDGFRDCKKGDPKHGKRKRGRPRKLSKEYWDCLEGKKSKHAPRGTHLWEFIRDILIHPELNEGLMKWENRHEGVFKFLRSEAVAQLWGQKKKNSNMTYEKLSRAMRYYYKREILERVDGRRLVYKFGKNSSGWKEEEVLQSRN
How it was run: as §1

CRX = CRX (Homo sapiens, UniProt O43186 1-299); details: protein: recombinant; tags: N-terminal GST; dsDNA, one strand shown
Chain of CRX (O43186 whole entry): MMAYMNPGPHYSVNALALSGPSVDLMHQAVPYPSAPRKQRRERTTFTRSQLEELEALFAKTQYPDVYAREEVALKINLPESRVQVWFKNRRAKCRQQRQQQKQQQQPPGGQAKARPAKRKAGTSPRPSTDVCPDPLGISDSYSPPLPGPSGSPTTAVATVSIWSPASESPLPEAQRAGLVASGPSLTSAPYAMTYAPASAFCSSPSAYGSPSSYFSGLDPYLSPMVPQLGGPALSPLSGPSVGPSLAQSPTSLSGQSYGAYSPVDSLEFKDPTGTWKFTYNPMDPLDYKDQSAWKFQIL
How it was run: as §1

ETV1 = ETV1 (Homo sapiens, UniProt P50549 1-477); details: protein: recombinant; tags: N-terminal GST; dsDNA, one strand shown
Chain of ETV1 (P50549 whole entry): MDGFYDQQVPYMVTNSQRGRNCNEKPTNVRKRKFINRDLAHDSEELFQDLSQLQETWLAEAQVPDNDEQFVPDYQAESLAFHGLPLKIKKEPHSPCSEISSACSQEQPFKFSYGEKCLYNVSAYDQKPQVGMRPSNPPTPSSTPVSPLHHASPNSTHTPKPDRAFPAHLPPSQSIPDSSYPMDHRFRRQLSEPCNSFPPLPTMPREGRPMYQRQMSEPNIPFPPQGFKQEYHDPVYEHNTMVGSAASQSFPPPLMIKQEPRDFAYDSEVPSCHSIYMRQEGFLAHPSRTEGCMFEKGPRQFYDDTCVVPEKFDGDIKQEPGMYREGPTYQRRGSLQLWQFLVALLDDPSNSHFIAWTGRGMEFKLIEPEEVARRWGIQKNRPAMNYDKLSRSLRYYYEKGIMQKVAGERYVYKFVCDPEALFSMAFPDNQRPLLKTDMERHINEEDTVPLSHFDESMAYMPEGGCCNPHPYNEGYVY
How it was run: as §1

ATCCTG
binding signal (FEV): 1.46 fold enrichment (6-mer frequency, TF over GST control) | binding signal (ETV5): 1.71 fold enrichment (6-mer frequency, TF over GST control) | binding signal (HSF1): 1.33 fold enrichment (6-mer frequency, TF over GST control) | binding signal (SPIC): 1.19 fold enrichment (6-mer frequency, TF over GST control) | binding signal (ELF4): 1.35 fold enrichment (6-mer frequency, TF over GST control) | binding signal (ELK4): 1.33 fold enrichment (6-mer frequency, TF over GST control) | binding signal (ETV2): 1.42 fold enrichment (6-mer frequency, TF over GST control) | binding signal (ELF3): 1.35 fold enrichment (6-mer frequency, TF over GST control) | binding signal (CRX): 1.55 fold enrichment (6-mer frequency, TF over GST control) | binding signal (ETV1): 1.43 fold enrichment (6-mer frequency, TF over GST control)
